Source: the supplement of paper PMC10849652
The full data set covers some 7,900 targets. This sample favours those with a hit. About 0.6% of all pairs of compound and target were hits. Unmarked numbers belong to inactive results.

Assays:
Experiment in all cases: log2 fold change, soluble protein after heating vs DMSO (PISA); higher = thermal stabilisation; K562 cells, 10 uM, 30 min; active = over 0.2 and 3.5 SD of the protein, either way, in both replicates (recomputed)
[1] = compound: C1=CC=C(C=C1)[C@H](COC2=CC3=C(C=C2)NC(=O)N3)NC(=O)C4=CC=CN(C4=O)CC5=CC(=C(C=C5)F)F
In short: (§1)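 K562 cells at 2×10^6 cells/mL were treated for 30 min with 10 μM compound, and aliquots were heated for 3 min over 48°C-58°C before pooling. Extraction used PBS with 0.5% NP-40 at 4°C, and soluble protein was the supernatant after 21,000xg for 90 min, measured by TMTpro 16plex LC-MS/MS with channel sums equalised. Thermal stability values, relative to control samples and from duplicates, are log2 fold changes.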

[2] = compound: CC1=C(SC2=C1C(=N[C@H](C3=NN=C(N32)C)CC(=O)N)C4=CC=C(C=C4)Cl)C
In short: as §1

[3] = compound: CC1=C2C(=CC=C1)N=C(N(C2=O)C3=CC=CC=C3C)CN4C=NC5=C(N=CN=C54)N
In short: as §1

[4] = compound: Cc1sc2c(c1C)C(c1ccc(Cl)cc1)=N[C@@H](CC(=O)OC(C)(C)C)c1nnc(C)n1-2
In short: as §1

[5] = compound: c1ccc([C@@H]2C[C@H]2NC2CCNCC2)cc1
In short: as §1

Sequence of UniProt Q96DA6 (Q96DA6 whole entry, looked up): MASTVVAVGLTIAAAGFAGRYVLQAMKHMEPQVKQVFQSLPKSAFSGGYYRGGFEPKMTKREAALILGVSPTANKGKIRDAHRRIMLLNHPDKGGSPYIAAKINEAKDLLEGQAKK
Sequence of UniProt P35222 (P35222 whole entry, looked up): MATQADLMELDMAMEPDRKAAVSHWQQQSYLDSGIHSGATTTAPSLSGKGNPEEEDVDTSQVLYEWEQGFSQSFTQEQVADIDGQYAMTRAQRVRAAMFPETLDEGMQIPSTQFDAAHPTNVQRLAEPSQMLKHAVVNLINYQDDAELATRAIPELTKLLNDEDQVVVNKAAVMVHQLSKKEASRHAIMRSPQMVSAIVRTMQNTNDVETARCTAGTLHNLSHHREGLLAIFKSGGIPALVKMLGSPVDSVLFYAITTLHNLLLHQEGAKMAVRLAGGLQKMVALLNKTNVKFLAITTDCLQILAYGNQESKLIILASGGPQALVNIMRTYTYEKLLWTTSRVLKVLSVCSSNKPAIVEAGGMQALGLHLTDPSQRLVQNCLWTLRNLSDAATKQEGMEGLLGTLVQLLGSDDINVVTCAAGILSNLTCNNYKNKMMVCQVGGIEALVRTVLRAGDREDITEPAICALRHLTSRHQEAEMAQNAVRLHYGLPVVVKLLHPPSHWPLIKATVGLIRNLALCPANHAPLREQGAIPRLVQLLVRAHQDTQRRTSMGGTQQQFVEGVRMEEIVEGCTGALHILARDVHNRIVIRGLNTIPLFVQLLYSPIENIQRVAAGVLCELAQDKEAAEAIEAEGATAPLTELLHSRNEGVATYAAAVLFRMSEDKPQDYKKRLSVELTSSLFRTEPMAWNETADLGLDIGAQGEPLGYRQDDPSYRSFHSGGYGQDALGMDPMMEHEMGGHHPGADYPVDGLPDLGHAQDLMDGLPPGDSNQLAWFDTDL
Sequence of UniProt Q9NRY5 (Q9NRY5 whole entry, looked up): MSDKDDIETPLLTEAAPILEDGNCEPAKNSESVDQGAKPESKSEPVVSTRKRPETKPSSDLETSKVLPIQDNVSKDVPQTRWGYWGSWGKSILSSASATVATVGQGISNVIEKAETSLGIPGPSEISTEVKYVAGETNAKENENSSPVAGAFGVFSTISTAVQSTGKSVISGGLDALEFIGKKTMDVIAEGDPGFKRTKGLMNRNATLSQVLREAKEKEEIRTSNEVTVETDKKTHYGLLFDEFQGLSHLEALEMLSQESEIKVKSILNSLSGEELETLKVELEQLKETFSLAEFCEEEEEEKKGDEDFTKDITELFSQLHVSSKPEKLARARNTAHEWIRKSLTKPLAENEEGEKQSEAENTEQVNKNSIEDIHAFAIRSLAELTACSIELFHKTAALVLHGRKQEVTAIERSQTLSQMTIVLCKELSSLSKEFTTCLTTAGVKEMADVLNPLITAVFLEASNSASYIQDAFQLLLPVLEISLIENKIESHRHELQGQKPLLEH
Sequence of UniProt Q9NXF7 (Q9NXF7 whole entry, looked up): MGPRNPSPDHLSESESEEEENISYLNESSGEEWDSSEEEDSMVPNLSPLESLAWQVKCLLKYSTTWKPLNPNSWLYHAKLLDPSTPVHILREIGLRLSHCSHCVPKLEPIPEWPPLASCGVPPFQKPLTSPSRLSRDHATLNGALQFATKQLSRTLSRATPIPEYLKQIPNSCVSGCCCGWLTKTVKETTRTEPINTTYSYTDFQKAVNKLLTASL
Sequence of UniProt O15121 (O15121 whole entry, looked up): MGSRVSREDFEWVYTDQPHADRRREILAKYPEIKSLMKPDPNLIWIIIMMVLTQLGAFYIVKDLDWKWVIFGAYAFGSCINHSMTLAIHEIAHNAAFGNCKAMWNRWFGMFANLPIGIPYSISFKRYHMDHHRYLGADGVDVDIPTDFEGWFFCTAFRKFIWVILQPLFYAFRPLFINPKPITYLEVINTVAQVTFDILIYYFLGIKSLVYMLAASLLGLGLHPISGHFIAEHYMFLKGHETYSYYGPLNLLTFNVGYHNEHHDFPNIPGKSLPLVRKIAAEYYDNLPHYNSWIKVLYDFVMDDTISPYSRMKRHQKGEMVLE
Sequence of UniProt Q9BSJ8 (Q9BSJ8 whole entry, looked up): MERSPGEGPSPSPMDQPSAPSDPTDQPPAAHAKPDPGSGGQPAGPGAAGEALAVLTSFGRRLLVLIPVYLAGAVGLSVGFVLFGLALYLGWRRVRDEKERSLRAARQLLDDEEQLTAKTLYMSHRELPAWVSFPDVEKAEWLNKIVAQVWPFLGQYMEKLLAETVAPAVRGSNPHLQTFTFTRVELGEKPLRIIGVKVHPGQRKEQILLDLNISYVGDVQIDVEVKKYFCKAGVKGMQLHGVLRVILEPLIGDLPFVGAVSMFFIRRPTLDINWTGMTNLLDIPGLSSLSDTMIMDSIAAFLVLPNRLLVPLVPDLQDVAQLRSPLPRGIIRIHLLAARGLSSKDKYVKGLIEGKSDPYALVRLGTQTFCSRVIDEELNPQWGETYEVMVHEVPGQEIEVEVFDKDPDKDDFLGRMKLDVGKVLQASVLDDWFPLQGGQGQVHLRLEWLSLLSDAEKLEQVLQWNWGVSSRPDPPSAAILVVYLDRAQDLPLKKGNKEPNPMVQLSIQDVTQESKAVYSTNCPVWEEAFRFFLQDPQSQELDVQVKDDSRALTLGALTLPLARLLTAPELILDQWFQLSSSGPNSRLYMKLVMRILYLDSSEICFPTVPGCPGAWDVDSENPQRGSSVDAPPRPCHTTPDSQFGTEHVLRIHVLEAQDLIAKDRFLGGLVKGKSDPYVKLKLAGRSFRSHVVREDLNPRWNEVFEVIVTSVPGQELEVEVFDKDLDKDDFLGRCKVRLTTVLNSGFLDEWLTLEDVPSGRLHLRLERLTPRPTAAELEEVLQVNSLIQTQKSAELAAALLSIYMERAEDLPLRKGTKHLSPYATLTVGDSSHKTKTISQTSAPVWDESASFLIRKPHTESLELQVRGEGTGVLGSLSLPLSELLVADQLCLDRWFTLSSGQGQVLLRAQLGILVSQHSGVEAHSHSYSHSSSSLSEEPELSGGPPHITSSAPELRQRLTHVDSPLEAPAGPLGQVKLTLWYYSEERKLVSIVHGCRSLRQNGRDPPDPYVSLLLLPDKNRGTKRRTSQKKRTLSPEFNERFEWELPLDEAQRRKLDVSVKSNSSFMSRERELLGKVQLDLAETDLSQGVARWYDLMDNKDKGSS
Sequence of UniProt P26641 (P26641 whole entry, looked up): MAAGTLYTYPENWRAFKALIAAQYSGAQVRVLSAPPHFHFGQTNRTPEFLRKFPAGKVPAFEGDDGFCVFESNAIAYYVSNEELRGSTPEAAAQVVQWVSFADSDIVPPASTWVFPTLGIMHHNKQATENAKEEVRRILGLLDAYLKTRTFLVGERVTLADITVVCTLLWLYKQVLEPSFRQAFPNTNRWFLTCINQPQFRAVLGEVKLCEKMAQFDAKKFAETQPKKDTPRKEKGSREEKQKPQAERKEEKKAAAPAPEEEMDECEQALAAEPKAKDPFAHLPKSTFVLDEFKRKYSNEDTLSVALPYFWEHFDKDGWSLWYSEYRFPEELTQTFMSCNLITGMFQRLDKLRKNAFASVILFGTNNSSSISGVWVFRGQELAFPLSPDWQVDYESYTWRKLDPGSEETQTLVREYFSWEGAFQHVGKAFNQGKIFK
Sequence of UniProt Q9NQI0 (Q9NQI0 whole entry, looked up): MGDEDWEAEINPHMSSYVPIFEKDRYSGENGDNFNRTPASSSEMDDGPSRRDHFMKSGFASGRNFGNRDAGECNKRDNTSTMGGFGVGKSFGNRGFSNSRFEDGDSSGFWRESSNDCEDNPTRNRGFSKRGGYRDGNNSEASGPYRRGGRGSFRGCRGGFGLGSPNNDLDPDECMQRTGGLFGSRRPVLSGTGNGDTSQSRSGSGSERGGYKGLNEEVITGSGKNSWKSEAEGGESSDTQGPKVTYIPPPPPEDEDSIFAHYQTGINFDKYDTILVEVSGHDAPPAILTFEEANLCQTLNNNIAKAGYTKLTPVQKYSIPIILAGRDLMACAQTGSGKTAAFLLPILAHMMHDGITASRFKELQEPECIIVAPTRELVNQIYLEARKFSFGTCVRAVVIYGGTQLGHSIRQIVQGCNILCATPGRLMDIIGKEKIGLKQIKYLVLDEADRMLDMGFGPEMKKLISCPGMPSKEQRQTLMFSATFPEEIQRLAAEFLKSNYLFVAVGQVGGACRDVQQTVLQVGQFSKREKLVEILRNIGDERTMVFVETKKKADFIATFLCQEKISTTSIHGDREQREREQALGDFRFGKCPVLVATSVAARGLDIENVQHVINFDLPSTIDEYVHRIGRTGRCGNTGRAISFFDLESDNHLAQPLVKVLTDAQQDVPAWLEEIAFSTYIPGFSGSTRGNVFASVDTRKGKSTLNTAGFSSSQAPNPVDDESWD
Sequence of UniProt Q9NV06 (Q9NV06 whole entry, looked up): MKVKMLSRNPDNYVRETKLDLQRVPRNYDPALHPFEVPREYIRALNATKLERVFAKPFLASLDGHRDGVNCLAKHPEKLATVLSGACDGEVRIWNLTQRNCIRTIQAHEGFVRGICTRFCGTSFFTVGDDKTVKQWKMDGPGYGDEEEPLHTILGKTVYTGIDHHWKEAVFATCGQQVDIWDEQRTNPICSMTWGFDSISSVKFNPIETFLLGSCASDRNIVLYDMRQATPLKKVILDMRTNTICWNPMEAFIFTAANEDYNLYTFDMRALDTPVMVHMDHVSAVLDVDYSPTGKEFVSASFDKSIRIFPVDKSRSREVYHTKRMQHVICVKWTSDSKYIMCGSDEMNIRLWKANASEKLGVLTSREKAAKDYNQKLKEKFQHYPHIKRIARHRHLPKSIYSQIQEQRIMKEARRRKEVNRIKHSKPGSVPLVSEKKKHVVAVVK
Sequence of UniProt Q6P3W2 (Q6P3W2 whole entry, looked up): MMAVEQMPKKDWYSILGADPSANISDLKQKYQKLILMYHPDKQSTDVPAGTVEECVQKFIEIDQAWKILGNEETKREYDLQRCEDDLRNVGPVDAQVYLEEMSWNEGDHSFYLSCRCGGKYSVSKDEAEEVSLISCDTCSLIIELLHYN

Row | Target | log2 fold change [1] | log2 fold change [2] | log2 fold change [3] | log2 fold change [4] | log2 fold change [5]
1 | DPP8 (UniProt Q6V1X1) | -0.112 | 0.029 | 0.145 | -0.033 | 0.005
2 | DHPS (UniProt M0R1T2) | -0.155 |  |  |  | 
3 | EEF1AKNMT (UniProt Q8N6R0) | -0.146 | 0.049 | 0.121 | 0.028 | -0.063
4 | FADS1, A0A0A0MR51 | -0.051 | 0.026 | 0.026 | -0.005 | -0.038
5 | DDX5 (UniProt P17844) | -0.061 | 0.008 | 0.067 | -0.027 | 0.038
6 | DIP2A (UniProt Q14689) | -0.03 | 0.042 | -0.149 | 0.019 | -0.078
7 | EHD2 (UniProt Q9NZN4) | -0.018 | 0.049 | 0.022 | -0.019 | -0.049
8 | DOHH (UniProt Q9BU89) | 0.218 | 0.072 | -0.062 | 0.031 | -0.088
9 | FAM117A (UniProt Q9C073) | -0.004 | 0.057 | 0.027 | 0.01 | 0.012
10 | DNAJB1 (UniProt M0R128) | -0.843 (active) | 0.006 | 0.106 | 0.078 | 0.061
11 | FAM193B (UniProt Q96PV7) | -0.115 | 0.011 | -0.103 | 0.273 | -0.115
12 | DDB1 isoform 2 (UniProt Q16531) | 0.028 |  |  |  | 
13 | EFL1 (UniProt Q7Z2Z2) | -0.042 | 0.051 | 0.083 | 0.008 | -0.017
14 | EVC2 (UniProt Q86UK5) | -0.064 | -0.044 | -0.141 | 0.021 | 0.081
15 | DTYMK (UniProt P23919) | -0.064 | 0.082 | -0.02 | -0.003 | -0.014
16 | EIF4G3 isoform 3 (UniProt O43432) | -0.021 | 0.021 | 0.184 | 0.038 | -0.06
17 | DNAH10 (UniProt Q8IVF4) | 0.09 | 0.103 | 0.062 | -0.131 | 0.031
18 | CTNNB1 (UniProt P35222) | -0.039 | 0.101 | 0.312 | -0.062 | -0.149
19 | DHX36 (UniProt Q9H2U1) | 0.037 | -0.087 | -0.094 | 0.091 | 0.015
20 | DOCK8 (UniProt Q8NF50) | 0.096 | -0.223 | -0.01 | 0.152 | -0.087
21 | EIF4G1 isoform 8 (UniProt Q04637) | -0.074 | -0.016 | -0.036 | 0.135 | -0.002
22 | DUS2 (UniProt Q9NX74) | 0.024 | 0.055 | 0.109 | -0.087 | -0.023
23 | FAM160B1 (UniProt Q5W0V3) | -0.005 | 0.026 | -0.01 | -0.022 | -0.041
24 | EDC4 (UniProt Q6P2E9) | 0.02 | -0.004 | 0.075 | 0.023 | 0.024
25 | F5 (UniProt P12259) | -0.025 | -0.091 | 0.003 | 0.077 | 0.014
26 | DAXX (UniProt Q9UER7) | 0.166 | 0.178 | 0.197 | 0.017 | -0.101
27 | CTSZ (UniProt Q9UBR2) | -0.003 | 0.009 | 0.032 | 0.039 | -0.01
28 | DDX4 (UniProt Q9NQI0) | 0.052 | -0.11 | 0.213 | 0.274 | 0.001

Row | Target | log2 fold change [1] | log2 fold change [2] | log2 fold change [3] | log2 fold change [4] | log2 fold change [5]
29 | EPHX2 (UniProt E5RI53) | -0.024 |  |  |  | 
30 | ELOVL1 (UniProt Q9BW60) | -0.16 | 0.145 | 0.045 | -0.134 | -0.05
31 | DDB1 (UniProt Q16531) | 0.023 | -0.003 | 0.01 | 0 | 0.016
32 | DAG1 (UniProt Q14118) | -0.068 | 0.074 | 0.072 | 0.016 | 0.049
33 | CYP51A1 (UniProt Q16850) | -0.096 | 0.055 | -0.037 | -0.01 | -0.001
34 | EIF3J (UniProt O75822) | -0.034 | 0.025 | -0.004 | -0.041 | -0.035
35 | DNAJC19 (UniProt Q96DA6) | 0.025 | 0.021 | 0.05 | 0 | -0.041
36 | ESYT1 isoform 2 (UniProt Q9BSJ8) | -0.063 | -0.046 | 0.018 | 0.008 | -0.046
37 | EEF1G isoform 2 (UniProt P26641) | -0.068 | 0.005 | -0.049 | -0.001 | -0.006
38 | EIF2AK1 (UniProt Q9BQI3) | 0.025 | -0.036 | -0.051 | 0.025 | 0.018
39 | DYNC1LI2 (UniProt O43237) | -0.04 | -0.071 | 0.035 | -0.028 | 0.013
40 | EEF1D isoform 2 (UniProt P29692) | -0.031 | 0.003 | 0.073 | 0.012 | -0.011
41 | CUEDC2 (UniProt Q9H467) | 0.036 | 0.047 | 0.038 | 0.01 | -0.022
42 | DSN1 (UniProt Q9H410) | 0.02 | 0.016 | 0.059 | 0.045 | -0.054
43 | EXOC1 (UniProt Q9NV70) | -0.095 | 0.021 | 0.121 | 0.027 | -0.075
44 | DCAF13 (UniProt Q9NV06) | 0.105 | -0.221 | -0.152 | 0.128 | 0
45 | DCAF16 (UniProt Q9NXF7) | 0.06 | 0.056 | 0.079 | 0.032 | -0.032
46 | EXTL2 (UniProt Q9UBQ6) | 0.028 | 0.106 | 0.003 | 0.316 (active) | -0.211
47 | EZH2 isoform 2 (UniProt Q15910) | 0.023 | -0.056 | -0.14 | 0.016 | -0.034
48 | DEGS1 (UniProt O15121) | 0.083 | 0.04 | -0.001 | 0.122 | 0.052
49 | DNAJC7 (UniProt Q99615) | -0.045 | 0.043 | 0.072 | -0.013 | 0
50 | DNAJC24 (UniProt Q6P3W2) | 0.05 | 0.072 | 0.025 | -0.002 | 0.054
51 | DHFR (UniProt P00374) | -0.077 | -0.014 | 0.083 | 0.058 | 0.396
52 | DNAH11 (UniProt Q96DT5) | 0.047 | -0.387 | 0.089 | -0.021 | 0.092
53 | DCTN1 isoform 4 (UniProt Q14203) | -0.052 | -0.021 | 0.096 | 0.044 | -0.008
54 | FAM114A2 (UniProt Q9NRY5) | -0.046 | 0.047 | 0.018 | 0.033 | 0.006
55 | DLD (UniProt P09622) | 0.016 | 0.006 | -0.005 | -0.016 | 0.044
